Rows were chosen to be rich in hits. Some 2.1% of all compounds tested hit in one or more screens of this group.
D2 antagonist: antagonizes the human D2 dopamine receptor; inhibition, % at 10 µM; HEK293 TREx D2 cells, calcium flux, dopamine EC80; AID 485344; 2% of 340,000 active; P14416; in the data active means inhibition above about 30%; inactive means below that, where a call was filed; further: 0% is about no effect
Target sequence (P14416 whole entry, looked up): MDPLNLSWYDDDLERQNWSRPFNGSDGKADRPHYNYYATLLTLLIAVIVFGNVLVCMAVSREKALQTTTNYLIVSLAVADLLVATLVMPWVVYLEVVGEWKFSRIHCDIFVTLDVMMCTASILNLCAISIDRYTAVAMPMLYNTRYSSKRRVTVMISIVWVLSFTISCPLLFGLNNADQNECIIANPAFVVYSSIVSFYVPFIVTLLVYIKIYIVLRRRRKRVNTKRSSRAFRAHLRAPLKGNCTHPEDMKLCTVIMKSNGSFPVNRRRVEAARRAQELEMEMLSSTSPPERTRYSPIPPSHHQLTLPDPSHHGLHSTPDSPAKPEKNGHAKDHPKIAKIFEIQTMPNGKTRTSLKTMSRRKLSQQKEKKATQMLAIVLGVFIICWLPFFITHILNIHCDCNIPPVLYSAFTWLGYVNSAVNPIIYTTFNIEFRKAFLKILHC
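Antagonism is scored as inhibition of an EC80 dopamine-evoked calcium signal in a force-coupled, tetracycline-inducible HEK293 T-REx D2 line, with compound present 180 s before agonist.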
D2 ag-1: agonists of human D2 dopamine receptor; P14416; HEK293 T-REx D2 cells, calcium flux agonist mode; activation, % at 2 µM; 0.53% of 340,000 active; AID 485358;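 active means activation over 3 SD above normal in the single-dose calcium agonist read, cut at about 30% in these data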; further: 0% is about no effect
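Agonism scored from kinetic calcium signal (1 read/sec, 180 s) following compound pin transfer, after a 10 s baseline. Cells: HEK293 Trex line expressing inducible D2 receptor coupled to calcium, dye-loaded after overnight culture at 30 C.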
D2 PAM-1: D2 dopamine receptor (human) potentiation; P14416; HEK293 T-REx D2, calcium flux, EC20 dopamine potentiation; potentiation, % at 10 µM; 0.34% of 340,000 active;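 active means potentiation over 3 SD above the plate norm, cut at about 30% in these data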; further: 0% is about no effect
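Primary screen. Calcium kinetics in induced HEK293 T-REx D2 cells: compound pre-addition 180 s, EC20 dopamine, 180 s more.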
D2 ag-2: agonists of human D2 dopamine receptor (beta-arrestin). DiscoveRx PathHunter D2 beta-arrestin, luminescence, 90 min; 100% = 57 uM dopamine signal. activation, % (no concentration beside the values). 0.084% of 360,000 active. AID 624465; in the data active means activation above about 40%
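Agonist mode: compounds alone added to overnight-plated D2 PathHunter cells for 90 min at 37 C, with 57 uM final dopamine (EC100) defining full response. Beta-arrestin recruitment detected by chemiluminescent reagent, read after 1 h at ambient temperature.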
D2 PAM-2: positive allosteric modulators of human D2 dopamine receptor | P14416 | DiscoveRx D2 beta-arrestin cells, luminescence, 90 min; 100% = 57 uM dopamine signal | potentiation, % (concentration not given with the values) | 0.23% of 360,000 active; in the data active means potentiation above about 50%
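PathHunter D2 cells, attached overnight at 37 deg C, received compound in DMSO plus dopamine at EC20 (50 nM final) for 90 min at 37 deg C. Beta-arrestin recruitment was read as luminescence after 1 h with detection reagent at ambient temperature.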
LDHA block: inhibitors of human lactate dehydrogenase A | 0.15% of 480,000 active | purified LDHA, NADH/diaphorase-resazurin fluorescence; active compounds read low | AID 1347041 | P00338 | activity change, % (values are at about 110 or 230 µM); in the data active means activity change below about -30%;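 further: plate controls were DMSO wells for no effect and wells without enzyme for full effect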
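Human LDH5 (2 nM) was incubated with 0.06 mM NADH and 0.2 mM pyruvate for 5 min at room temperature in Tris pH 7.4. Remaining NADH was coupled through diaphorase/resazurin, and resorufin fluorescence was read at 0 and 20 min.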
Starred values were filed as active, the others as inactive; ? = inconclusive; . = not tested or not shown.

SMILES	D2 antagonist	D2 ag-1	D2 PAM-1	D2 ag-2	D2 PAM-2	LDHA block
COCC(=O)N/N=C/c1c(C)[nH]n(-c2ccccc2)c1=O	4	0	33*	-4	-10	-15
CC(Oc1ccc(Br)cc1)C(=O)NC1CCN(Cc2ccccc2)CC1 (stereo not given)	64*	0	2	-5	-32	-4
Cc1ccc(NC(=O)c2n[nH]c(=O)c3ccccc23)cc1S(=O)(=O)N1CCCCC1	.	.	.	.	.	-3
Cc1oc2cc(OCC(=O)Nc3ccc(N4CCOCC4)cc3)ccc2c(=O)c1-c1ccccc1	.	.	.	.	.	-2
Cc1cc(C)nc(N2CCN(c3nc(C)cc(C)n3)CC2)n1	0	-1	-5	.	.	.
CCc1ccccc1NC(=O)CCS(=O)(=O)c1ccc2c(c1)oc(=O)n2C	.	.	.	.	.	12
CCCCCn1nc(C(=O)N2CCN(c3ccc(F)cc3)CC2)c2ccccc2c1=O	.	.	.	.	.	-2
OC(COc1ccc(Cl)cc1)CN1CCN(c2ccccn2)CC1 (stereo not given)	.	.	.	8	-10	-2
COC(=O)COc1ccc2c(=O)c(Oc3ccccc3)c(C)oc2c1	-10	0	37*	-2	-10	-13
CC1(C)CC(=O)c2sc(NC(=O)C(C)(C)C)nc2C1	-9	0	21	-1	0	-1
Cc1ccn2c(NC3CCCCC3)c(C)nc2c1	35*	0	-4	1	-5	5
COc1ccc(-c2cc(Nc3ccccc3Cl)nc(C)n2)cc1	.	.	.	.	.	15
CCCOc1ccc(-c2c(C(=O)N/N=C/c3cccs3)nnn2-c2nonc2N)cc1	19	0	49*	1	4	0
Cc1ccccc1C(=O)NC1CCN(C(=O)N2CCOCC2)CC1	12	0	36*	-1	-3	-4
CCC1(c2ccc(F)cc2)NC(=O)N(CC(=O)c2ccc[nH]2)C1=O (stereo not given)	30*	1	.	-3	-13	1
O=C(COc1ccc(Cl)cc1Cl)NC(=O)N1CCCCC1	32*	-2	-23	1	-15	-7
COc1ccc(C2=NS(=O)(=O)N(C)C(C(=O)N3CCC(C(N)=O)CC3)=C2)cc1	35*	1	0	4	-1	-2
Cc1ccc2sc(-c3ccccc3)nc2c1	.	.	.	.	.	9
Cc1ccc(-c2nc(Cn3cnc(C#N)n3)co2)c(C)c1	.	.	.	.	.	-2
c1ccc(N2CCN(c3cnccn3)CC2)nc1	3	-1	13	-2	-11	0
Cc1ccccc1-c1cc(C(=O)NCc2ccc3c(c2)OCO3)n(CC2CC(c3cccnc3)=NO2)n1 (stereo not given)	83*	-2	6	2	-18	0
COc1cc(C2c3c(-c4ccccc4)n[nH]c3C(=O)N2c2ccccc2)ccc1O (stereo not given)	-5	0	25	3	52*	-4
Cc1ccc(-n2nc3c([n+]2[O-])CCc2nonc2-3)cc1	53*	-2	4	7	-3	-8
Cc1ccc(CNc2ncnc3cc(Cl)ccc23)cc1	10	1	-13	4	-10	-3
COc1cc(Br)c(/C=C/C(=O)O)cc1OC	.	.	.	.	.	4
SMILES	D2 antagonist	D2 ag-1	D2 PAM-1	D2 ag-2	D2 PAM-2	LDHA block
Cc1oc2cc(OC(=O)c3ccc(S(C)(=O)=O)cc3)ccc2c(=O)c1-c1ccccc1	.	.	.	.	.	-2
CC(=O)c1ccc(OCC(=O)Nc2ccc3c(c2)CCC3)cc1	13	0	-10	-3	-25	-4
O=c1c2ccccc2nc(-c2ccco2)n1Cc1ccccc1	24	-1	22	-3	-9	-1
Cc1ccc(C2C(C#N)=C(N)Oc3c2ccc2ccccc32)cc1 (stereo not given)	.	.	.	.	.	43
COc1cccc(-n2c(=O)c3sccc3n(CC(=O)NC3CCCCC3)c2=O)c1	30*	0	1	-3	-6	-6
CN(CCNC(=O)c1ccc(/C=N/O)nc1)Cc1ccccc1	61*	1	-26	-6	-36	-8
COc1ccc2c(CNc3ccc(C)cc3)cc(=O)oc2c1	.	.	.	.	.	9
Cc1ccc(NC(=O)CN2C(=O)N/C(=C\c3cccn3-c3ccc(C(=O)NC#N)cc3)C2=O)cc1	.	.	.	.	.	-37*
Cc1ccc(-c2c3c(nc4sc(C(N)=O)c(N)c24)CCCC3)o1	-7	31*	-13	0	-5	12
COc1ccc(CN2CCCC(C(=O)c3ccc(SC)cc3)C2)cc1Cn1cccn1 (stereo not given)	33*	1	-18	-3	-3	-9
Cc1ccccc1C(=O)NNc1ncnc2c1cnn2C	5	1	10	-2	-17	9
COc1cc(/C=N/NC(=O)C(C)Nc2n[nH]c(=O)[nH]c2=O)ccc1O (stereo not given)	.	.	.	-4	-4	-6
COc1ccc(COC(=O)C2=C(C)NC(=O)CC2c2cc3c(cc2Br)OCO3)cc1 (stereo not given)	.	.	.	.	.	6
CCOc1ccccc1N1C(=O)CC(N(O)c2ccccc2)C1=O (stereo not given)	-13	1	27	?	4	1
CN(Cc1ccccc1)Cc1c[nH]c2ccccc12	35*	-1	-23	-4	-45	4
CCOc1ccc(NC(=NCc2ccc3c(c2)OCO3)SC2CC(=O)N(c3ccccc3)C2=O)cc1 (stereo not given)	-8	1	31*	-4	-3	-5
COc1ccc(C(=O)CCN2CCN(c3ccc(OC)cc3)CC2)cc1	31*	1	-15	0	-17	1
O=C(CNC(=O)c1ccc(-c2ccccc2)cc1)OCc1ncc(-c2ccccc2)o1	.	.	.	.	.	4
Cc1ccc(OCc2nnc(SCC(=O)N3c4ccccc4Sc4ccc(Cl)cc43)o2)cc1	-7	2	-7	15	50*	-6
O=C(COc1ccc2ccccc2c1)NNC(=O)c1ccccc1	48*	2	6	-3	-6	-3
Nc1nnc(CC(=O)N/N=C/c2cccc(OCCOc3ccccc3)c2)s1	31*	-1	0	-1	21	-2
Cc1cc(C)c2nc(SCC(=O)NC(N)=O)cc(C)c2c1	.	.	.	.	.	-34*
Cc1cc(C)c(S(=O)(=O)N2CCN(c3ccc(N4CCCCC4)nn3)CC2)cc1C	.	.	.	.	.	3
